Data on one compound can be found in PubChem BioAssay AID651916 (Vanderbilt Specialized Chemistry Center, 2012).

Activity calls are given as the source filed them. The rule behind the calls is not given here.

The target of the test is Histone deacetylase 3 (Homo sapiens) (UniProt O15379). Nature of the test: HDAC3 deacetylase inhibition, profiling panel, selectivity assay for E-cadherin restoration project, biochemical, human (AID 651916).
Histone deacetylase 3 (Homo sapiens), sequence (O15379 whole entry, looked up): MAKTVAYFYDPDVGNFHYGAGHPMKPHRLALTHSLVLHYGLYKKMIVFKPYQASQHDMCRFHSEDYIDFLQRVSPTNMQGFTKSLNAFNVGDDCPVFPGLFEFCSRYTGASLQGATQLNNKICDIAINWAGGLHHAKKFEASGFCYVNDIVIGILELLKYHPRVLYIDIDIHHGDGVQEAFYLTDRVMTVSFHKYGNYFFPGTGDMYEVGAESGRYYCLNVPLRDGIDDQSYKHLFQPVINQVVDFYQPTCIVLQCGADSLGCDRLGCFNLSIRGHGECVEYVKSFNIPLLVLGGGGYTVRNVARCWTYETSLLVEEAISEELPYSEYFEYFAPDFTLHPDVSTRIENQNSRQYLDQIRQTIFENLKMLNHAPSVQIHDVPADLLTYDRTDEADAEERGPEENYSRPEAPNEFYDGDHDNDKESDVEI

Consider `O=C(NCCCNC(=O)c1ccc[nH]c1=O)c1cc(-c2ccccc2)on1`, for which the compound was classed as inactive.
